Pf apPOL block: Pf-apPOL inhibitors, biochemical, fluorescence; Recombinant Pf-apPOL, molecular beacon fluorescence, 1.5 h; inhibition, % at 10 µM; hit rate 0.25% among 210,000; AID 1794808, 2022
mHTT-CaM PPI inh: mutant huntingtin-calmodulin interaction inhibitors – biochemical, AlphaScreen, primary screen; P42858; AlphaScreen His-mHTT/GST-CaM binding, luminescence; inhibition, % at 15 µM; hit rate 3.6% among 190,000; AID 1671202, 2021;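 note: 0% = both proteins with DMSO and 100% = one protein alone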
* hit, by the source's call; · = no result shown; + = active, no number; ! = a repeat was not active. Only a selection was taken, and hits are over-represented in it overall. Cut-off read from the data, not from the text of the source: active = inhibition above about 50%; inactive = the rest.

SMILES	Pf apPOL block	mHTT-CaM PPI inh
CCC(Sc1nc2n[nH]c(C)c2c(=N)n1-c1cccc(Cl)c1)C(=O)NCCOC (stereo unspecified)	-2.4	61.0*
COc1cc(/C=C2\C(=O)ON=C2C)cc(Cl)c1OCc1ccc(F)cc1	7.2	74.0*
C=CCSc1nnc2c(n1)OC(c1cc3c(cc1[N+](=O)[O-])OCO3)Nc1ccccc1-2 (stereo unspecified)	0.3	93.1*
COCOCCn1cc(CN2CCS(=O)(=O)N(Cc3ccc(-c4ccccc4)cc3)C(C)C2=O)nn1 (stereo unspecified)	6.2	58.9*
CC(C)C(=O)NC(c1ccco1)c1cc([N+](=O)[O-])c2cccnc2c1O (stereo unspecified)	-19.3	100.0*
O=C(C[n+]1ccc2ccccc2c1)c1ccc(-c2ccccc2)cc1	-2.6	3.0
CCCC1=NN(c2ccccc2)C(=O)/C1=C\c1cc(Br)c(O)c(OC)c1	-1.9	67.0*
Cc1csc(SCc2cc(=O)c(OC(=O)c3cccc([N+](=O)[O-])c3)co2)n1	13.4	2.5
CCOc1ccc(S(=O)(=O)Nc2c(Cl)cccc2C(F)(F)F)c2cccnc12	-1.8	28.0
COc1ccc(Br)cc1C1=N/C(=C/C=C/c2ccccc2)C(=O)O1	-2.0	46.0
COc1ccc(S(=O)(=O)n2c(SCC(=O)NCc3cccs3)nc3ccccc32)cc1	-3.6	2.0
Cc1ccc2nc(C(=O)Nc3ccc(C)c(F)c3)cc(N3CCOCC3)c2c1	0.5	-5.8
O=C(Nc1ccc(F)c(F)c1)c1ccc(F)c(S(=O)(=O)N2CCCc3ccccc32)c1	41.9	-2.0
Cc1ccccc1C(=O)N1CC2CC1CC2NS(=O)(=O)c1cccs1 (stereo unspecified)	4.5	-0.7
O=C(CSc1cn(Cc2ccc(F)cc2)c2ccccc12)N1CCCC1	-1.8	21.0
COC(=O)c1ccc(N2C(=O)C3ON(c4ccccc4)C(c4ccco4)C3C2=O)cc1 (stereo unspecified)	-1.4	-3.0
COc1ccc(S(=O)(=O)Nc2ccc3oc(=O)sc3c2)cc1	-6.1	6.0
O=C(Cn1ccc2c(=O)[nH]ccc21)Nc1ccccc1Cl	82.4*	17.3
C=CCc1ccccc1OCC(O)CN1CCN(c2cccc(Cl)c2)CC1 (stereo unspecified)	-1.5	99.1*
CC1CCCN(C(=O)c2ccc(-n3cc(CNC(=O)C(C)C)cn3)cc2)C1 (stereo unspecified)	-2.0	0.0
N#CC1=C(S)NC(O)(c2ccccc2)C([n+]2ccccc2)C1c1ccccc1F (stereo unspecified)	-1.2	56.0*
COc1ccc(C2CC(c3ccc(Cl)cc3Cl)Nc3nc(N)nn32)cc1 (stereo unspecified)	-3.7	42.1
Cc1ccc(C2=N/C(=C\c3ccccc3Br)C(=O)O2)cc1[N+](=O)[O-]	1.5	0.0
Cc1nc2c(o1)NC(N)=C(C#N)C2c1cccs1 (stereo unspecified)	·	-7.0
COc1cc(/C=C(\C#N)c2ccc([N+](=O)[O-])cc2)ccc1O	-1.8	38.2
SMILES	Pf apPOL block	mHTT-CaM PPI inh
CCCCCCCCCCCCn1c(SCCC)nc2c1c(=O)[nH]c(=O)n2C	·	-3.4
O=C(CCc1ccccc1)N1N=C(c2ccc(Cl)cc2)CC1(O)C(F)(F)F (stereo unspecified)	-12.8	-8.0
O=C(NCc1cccc2ccccc12)Nc1ccc2c(c1)C(=O)NCC2	-5.9	-12.8
CCC(=O)N1CCc2cc(-c3ccc(C(=O)N4CCCC4)cc3)ccc21	-1.0	-2.4
COc1cccc(/C=C2/C(=O)N(c3cccc(Cl)c3)N=C2C)c1	-3.3	96.0*
COCc1ccc(-c2c(-c3ccccc3OC)sc3ccccc23)cc1	-2.6	-38.1
Clc1ccc(CN2CCCN(Cc3ccc(Cl)cc3)C2c2cccnc2)cc1	1.8	·
CC(C)c1ccc(C2C3=C(CCCC3=O)NC3=C2C(=O)c2ccccc23)cc1 (stereo unspecified)	-3.9	75.0*
N#CC(C#N)=C(SCc1c(F)cccc1Cl)SCc1c(F)cccc1Cl	72.0*!	·
O=C(NC1CCS(=O)(=O)C1)C(=O)NC1CCS(=O)(=O)C1 (stereo unspecified)	·	-6.6
COc1ccc(NS(=O)(=O)c2ccc(Cl)cc2)c(OC)n1	-0.4	·
O=C1CCc2ccc(OCC(=O)N3CCN(c4ccccc4Cl)CC3)cc21	-12.8	-7.1
Cc1ccccc1C(=O)Nc1ccc(N2CCCC2)cc1	-33.7	33.5
N#C/C(=C\c1cc2c(cc1Br)OCO2)c1ccc([N+](=O)[O-])cc1	3.2	6.6
COc1cc(/C=C2\C(=O)ON=C2C)ccc1OCc1ccccc1Cl	-0.4	-8.0
CCC(=O)N1CCN(c2nc(C)nc(C)c2Cc2c(F)cccc2Cl)CC1	-4.5	10.3
COc1ccc(OC)c(N=Cc2c(C)[nH]n(-c3ccccc3)c2=O)c1	0.3	67.0*
Cc1cccc(-c2noc(C3CCCN3C(=O)Cc3cccc(Cl)c3)n2)c1 (stereo unspecified)	-5.5	79.4*
c1ccc2c(N3CCN(c4ncnc5ccccc45)CC3)ncnc2c1	56.8*	-4.4
O=C(Nc1ncccc1O)c1c(O)c2cccc3c2n(c1=O)CC3	-5.0	52.0*
Cc1cc2ncn(CC(O)COc3c(C)cccc3C)c2cc1C (stereo unspecified)	-6.0	46.4
Cc1ccc(C2CC(c3ccc(C)c(C)c3)=NN2C(=O)CN(C)C(=O)C2CC2)cc1 (stereo unspecified)	2.2	6.4
CCOc1ccccc1NC(N)=Nc1nc(C)cc(C)n1	7.9	-3.5
Cc1ccc(-c2nc(N3CCC(C(N)=O)(N4CCCCC4)CC3)c3ccccc3n2)cc1	-3.0	53.0*
O=[N+]([O-])c1cccc(C=Nc2cc(Cl)ccc2O)c1	-3.1	59.0*
SMILES	Pf apPOL block	mHTT-CaM PPI inh
Cc1ccccc1NC(=O)CCC(=O)N1CCCn2nc(-c3cccn3C)cc21	-1.5	31.1
CCOc1cc(/C=C2/C(=O)ON=C2C)ccc1OCc1cccc(Cl)c1	-5.6	99.0*
COc1cccc(C2C3=C(Nc4ncnn42)c2ccccc2OC3c2cccc(F)c2)c1 (stereo unspecified)	-4.1	37.0
COc1ccccc1N=Cc1c(O)ccc2oc3c(c12)CCCC3	-1.6	3.0
Cc1nn(C)c2c(=O)n(CC(=O)NC(C)c3ccccc3)ccc12 (stereo unspecified)	0.2	-6.8
CCC(C)c1ccc(OCCCN2CCN(C)CC2)cc1 (stereo unspecified)	-6.6	3.2
O=C(Nc1nccs1)c1cc2cc(Br)ccc2oc1=O	1.0	-4.0
O=C(Nc1cnc(N2CCCCC2)nc1)c1ccc(Br)o1	-1.6	-5.6
COc1ccc(C(=O)N2CCC3(C2)NCc2ccccc2NC3=NC2CCCC2)cn1 (stereo unspecified)	-5.8	2.6
COc1ccc(C2C3CCCC=C3C(C#N)=C(N)C2(C#N)C#N)cc1 (stereo unspecified)	-1.3	23.0
O=C1CCN(CCc2ccccc2)CCN1CCSc1ccc(Br)cc1	-8.6	52.9*
CN1C(=O)C(=O)C(=C(O)c2ccc(Br)cc2)C1c1ccc(F)cc1 (stereo unspecified)	-4.9	2.7
CCCN(CCC)S(=O)(=O)c1ccc(C(=O)NNC(=O)c2c(-c3ccccc3Cl)noc2C)cc1	-0.2	·
CCN(CC)c1ccc(C=NCCc2ccccc2)c(O)c1	1.6	80.0*
Cc1ccc(Nc2ccc([N+](=O)[O-])cc2[N+](=O)[O-])cc1I	-3.2	14.0
CC(C)Cn1c(C2CCN(C(=O)c3ccoc3)C2)nc2ccncc21 (stereo unspecified)	-1.1	8.6
COc1ccc(C(=O)Nc2c3c(nn2-c2cccc(C)c2)CSC3)cc1OC	-4.1	45.0
CC1(C)CC(=O)C2=C(C1)N=C1c3ccccc3C(=O)C1C2c1cccc([N+](=O)[O-])c1 (stereo unspecified)	-2.1	50.8*!
COc1ccc(N2C(=O)c3ccc(Oc4ccc(N)cc4)cc3C2=O)cc1OC	1.6	5.0
Cc1ccc(N2NC(=O)/C(=C\c3cccc(Br)c3)C2=O)cc1C	-2.3	69.0*
O=C(Nc1ccc(F)cc1)c1cnc(-c2ccccc2)nc1-c1ccncc1	1.6	-8.0
